Data: PubChem BioAssay (Tox21)
Values joined by “and” are separate entries in the source; they are usually repeats but may differ in a detail not shown here. Equal values may be shown once. Some structures have more than one record in an assay (separate samples or runs), and their calls can disagree. Active and inactive are the calls of the source. A call without a number means that no potency is given here. Unless noted, calls follow the shape of the dose curve; as a rule, active = well fitted curve in the direction sought with a large enough effect in the repeat runs; inconclusive = weak or mixed curves; inactive = no such curve, though single readings can be large; an effect the other way counts as inactive or inconclusive. Residues, ends and D or L forms follow the SMILES beside them.

Legend:
[1] = qHTS assay to identify small molecule antagonists of the thyroid receptor (TR) signaling pathway - cell viability counter screen (AID 743064); also: nearly all actives have a fitted effect of over 50% in size; also: potency is read from the fitted curve at half-maximal effect
Method in brief: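 Fluorescence from CellTiter-Fluor, added after 23.5 h exposure at 37 °C, reported viability of GH3.TRE-Luc cells co-treated with compound and 1 nM T3. Measured in the same wells as the luciferase TR readout.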

[2] = qHTS assay to identify small molecule antagonists of the thyroid receptor (TR) signaling pathway (AID 743065); also: nearly all actives have a fitted effect of over 55% in size; also: potency is read from the fitted curve at half-maximal effect
Method in brief: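 Antagonism measured as loss of luciferase signal in GH3 cells stably carrying a TRE-luciferase reporter, co-treated with compound and T3 (1 nM final) for 23.5 h at 37 C. Viability was read in the same well by CellTiter-Fluor.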

[3] = test system: thyroid hormone receptor (rat, GH3 cells); assay: qHTS assay to identify small molecule agonists of the thyroid receptor (TR) signaling pathway (AID 743066; calls by dose curve)
[4] = target: Estrogen receptor (Homo sapiens) (UniProt P03372); assay: qHTS assay to identify small molecule antagonists of the estrogen receptor alpha (ER-alpha) signaling pathway (AID 743069; active = well fitted curve in the direction sought with a large enough effect in the signal ratio in the repeat runs, not every such curve was filed as active; inconclusive = weak or mixed curves, or effect the other way; inactive = no such curve, though single readings can be large or run the other way; the % refers to the signal ratio; also: potency is read from the fitted curve at half-maximal effect)
Estrogen receptor (Homo sapiens), sequence (P03372 whole entry, looked up): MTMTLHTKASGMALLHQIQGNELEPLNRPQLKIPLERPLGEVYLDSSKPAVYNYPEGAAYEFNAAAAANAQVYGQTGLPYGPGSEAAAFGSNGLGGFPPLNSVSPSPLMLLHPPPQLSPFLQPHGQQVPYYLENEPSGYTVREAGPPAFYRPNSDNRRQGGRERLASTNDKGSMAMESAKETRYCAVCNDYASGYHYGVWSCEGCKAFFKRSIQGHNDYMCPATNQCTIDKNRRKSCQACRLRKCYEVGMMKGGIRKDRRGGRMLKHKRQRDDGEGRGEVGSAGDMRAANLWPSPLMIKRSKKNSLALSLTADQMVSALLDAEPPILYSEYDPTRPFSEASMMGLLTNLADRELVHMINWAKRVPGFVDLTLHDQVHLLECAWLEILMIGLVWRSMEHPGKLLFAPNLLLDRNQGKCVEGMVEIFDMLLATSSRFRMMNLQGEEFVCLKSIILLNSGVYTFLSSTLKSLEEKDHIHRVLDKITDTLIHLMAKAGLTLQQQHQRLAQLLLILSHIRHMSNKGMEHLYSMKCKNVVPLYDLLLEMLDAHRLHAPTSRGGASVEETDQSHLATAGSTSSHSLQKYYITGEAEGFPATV
Method in brief: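 Fluorescence intensity from a beta-lactamase FRET substrate served as the read-out. Cells: HEK293 with stably integrated ER-alpha-UAS-bla reporter. Agonist 17beta-estradiol was co-added with compounds; incubation 18 hr at 37C, substrate 2 hr at room temperature.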

[5] = qHTS assay to identify small molecule antagonists of the estrogen receptor alpha (ER-alpha) signaling pathway - cell viability counter screen (AID 743074; calls by dose curve; also: nearly all actives have a fitted effect of over 45% in size)
[6] = target: Estrogen receptor (Homo sapiens) (UniProt P03372); assay: qHTS assay to identify small molecule agonists of the estrogen receptor alpha (ER-alpha) signaling pathway (AID 743075; calls by dose curve; also: potency is read from the fitted curve at half-maximal effect)
[7] = target: Estrogen receptor (Homo sapiens) (UniProt P03372); assay: qHTS assay to identify small molecule agonists of the estrogen receptor alpha (ER-alpha) signaling pathway using the BG1 cell line (AID 743079); also: nearly all actives have a fitted effect of over 20% in size; also: potency is read from the fitted curve at half-maximal effect
[8] = qHTS assay to identify small molecule antagonists of the estrogen receptor alpha (ER-alpha) signaling pathway using the BG1 cell line (AID 743080; calls by dose curve;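 also: BG1 cells stimulated with 17beta-estradiol alongside compound; series mostly up to about 70 µM; nearly all actives have a fitted effect of over 25% in size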)
Method in brief: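 After 5 days in phenol-red-free 10% charcoal-stripped FBS medium, BG1-Luc-4E2 cells were seeded, left 24 h at 37 C, co-treated with compounds and 17beta-estradiol for 21.5 h, then assayed for viability and luciferase.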

[9] = qHTS assay to identify small molecule antagonists of the estrogen receptor alpha (ER-alpha) signaling pathway using the BG1 cell line - cell viability counter screen (AID 743081);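 also: compound given together with 17beta-estradiol as the ER stimulus; nearly all actives have a fitted effect of over 45% in size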; also: potency is read from the fitted curve at half-maximal effect
Aromatase (Homo sapiens) = Aromatase (Homo sapiens) (UniProt P11511); assay: qHTS assay to identify aromatase inhibitors (AID 743083); also: nearly all actives have a fitted effect of over 55% in size; also: potency is read from the fitted curve at half-maximal effect
Aromatase (Homo sapiens), sequence (P11511 whole entry, looked up): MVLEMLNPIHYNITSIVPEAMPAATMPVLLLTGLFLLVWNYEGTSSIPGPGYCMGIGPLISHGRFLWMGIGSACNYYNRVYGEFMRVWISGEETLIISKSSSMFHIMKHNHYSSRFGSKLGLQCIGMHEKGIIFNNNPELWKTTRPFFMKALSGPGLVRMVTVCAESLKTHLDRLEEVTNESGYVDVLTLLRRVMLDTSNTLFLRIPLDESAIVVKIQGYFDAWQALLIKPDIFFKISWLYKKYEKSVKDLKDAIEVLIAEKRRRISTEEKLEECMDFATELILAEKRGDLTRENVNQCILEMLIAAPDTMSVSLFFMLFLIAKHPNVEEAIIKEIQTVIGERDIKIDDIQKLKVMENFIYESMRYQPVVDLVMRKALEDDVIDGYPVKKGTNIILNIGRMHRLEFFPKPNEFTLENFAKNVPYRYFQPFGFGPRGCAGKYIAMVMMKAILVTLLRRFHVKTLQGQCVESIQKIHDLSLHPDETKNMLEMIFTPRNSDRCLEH

[10] = qHTS assay to identify aromatase inhibitors - cell viability counter screen (AID 743084);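 also: cells stimulated with testosterone during compound exposure; nearly all actives have a fitted effect of over 55% in size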; also: potency is read from the fitted curve at half-maximal effect
[11] = target: Aryl hydrocarbon receptor (Homo sapiens) (UniProt P35869); assay: qHTS assay to identify small molecule that activate the aryl hydrocarbon receptor (AhR) signaling pathway (AID 743085);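 also: HG2L7.5c1 human HepG2 liver cells with stably integrated DRE-driven firefly reporter; series mostly up to about 70 µM; nearly all actives have a fitted effect of over 15% in size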
Aryl hydrocarbon receptor (Homo sapiens), sequence (P35869 whole entry, looked up): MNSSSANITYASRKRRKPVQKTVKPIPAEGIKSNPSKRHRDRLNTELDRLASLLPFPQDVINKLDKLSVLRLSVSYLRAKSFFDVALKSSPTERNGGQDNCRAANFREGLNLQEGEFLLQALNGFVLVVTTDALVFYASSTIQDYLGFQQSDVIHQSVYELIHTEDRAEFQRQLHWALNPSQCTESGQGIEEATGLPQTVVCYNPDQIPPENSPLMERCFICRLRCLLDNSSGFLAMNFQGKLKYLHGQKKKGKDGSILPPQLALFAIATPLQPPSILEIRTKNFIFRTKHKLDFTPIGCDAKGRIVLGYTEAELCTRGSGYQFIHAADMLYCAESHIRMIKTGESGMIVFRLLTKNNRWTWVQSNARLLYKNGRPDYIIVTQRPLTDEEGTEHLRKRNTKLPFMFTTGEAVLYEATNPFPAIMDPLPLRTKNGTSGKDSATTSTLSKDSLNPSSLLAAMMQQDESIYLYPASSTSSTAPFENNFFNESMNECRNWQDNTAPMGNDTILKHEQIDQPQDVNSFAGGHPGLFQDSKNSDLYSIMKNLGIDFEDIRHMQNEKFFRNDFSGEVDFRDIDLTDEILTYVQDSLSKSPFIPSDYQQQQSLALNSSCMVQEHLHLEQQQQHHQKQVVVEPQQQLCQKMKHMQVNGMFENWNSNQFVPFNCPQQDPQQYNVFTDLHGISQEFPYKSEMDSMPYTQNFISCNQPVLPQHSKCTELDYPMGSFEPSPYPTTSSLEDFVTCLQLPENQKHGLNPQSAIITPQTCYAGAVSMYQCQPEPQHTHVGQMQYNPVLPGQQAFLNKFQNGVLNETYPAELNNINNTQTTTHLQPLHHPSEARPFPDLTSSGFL
Method in brief: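 Cell line HG2L7.5c1 (human hepatoma, 20× DRE-luc). Plated, 5 h 37C, compound/DMSO added, 24 h 37C. CellTiter-Fluor 30 min 37C → fluorescence; then ONE-Glo 30 min RT → luminescence.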

[12] = qHTS assay to identify small molecule that activate the aryl hydrocarbon receptor (AhR) signaling pathway - cell viability counter screen (AID 743086); also: nearly all actives have a fitted effect of over 45% in size; also: potency is read from the fitted curve at half-maximal effect
Method in brief: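 Cytotoxicity counter screen: CellTiter-Fluor signal (30 min, 37 C) in 4000 HepG2 cells/well carrying the DRE-luciferase reporter, following 24 h compound exposure at 37 C.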

[13] = target: Peroxisome proliferator-activated receptor gamma (Homo sapiens) (UniProt P37231); assay: qHTS assay to identify small molecule agonists of the peroxisome proliferator-activated receptor gamma (PPARg) signaling pathway (AID 743094; active = well fitted activation curve with a large enough effect in the signal ratio in the repeat runs, not every such curve was filed as active; inconclusive = weak or mixed curves, or effect the other way; inactive = no such curve, though single readings can be large or run the other way; the % refers to the signal ratio)
Peroxisome proliferator-activated receptor gamma (Homo sapiens), sequence (P37231 whole entry, looked up): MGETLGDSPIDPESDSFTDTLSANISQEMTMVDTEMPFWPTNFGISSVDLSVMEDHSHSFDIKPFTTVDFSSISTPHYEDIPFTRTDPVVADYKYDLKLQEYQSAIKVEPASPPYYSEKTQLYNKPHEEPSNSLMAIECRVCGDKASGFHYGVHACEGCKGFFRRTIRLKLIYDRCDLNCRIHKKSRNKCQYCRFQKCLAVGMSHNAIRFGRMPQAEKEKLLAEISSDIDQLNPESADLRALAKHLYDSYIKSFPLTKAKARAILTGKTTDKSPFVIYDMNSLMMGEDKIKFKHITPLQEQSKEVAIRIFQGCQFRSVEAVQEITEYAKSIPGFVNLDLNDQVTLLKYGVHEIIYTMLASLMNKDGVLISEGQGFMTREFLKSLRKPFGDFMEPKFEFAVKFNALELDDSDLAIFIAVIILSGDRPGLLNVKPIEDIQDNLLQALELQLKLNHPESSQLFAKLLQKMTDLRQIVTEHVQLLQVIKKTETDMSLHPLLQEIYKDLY
Method in brief: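 Agonism was assessed in a beta-lactamase reporter system, HEK293H cells with a stably integrated UAS-bla construct under PPARg control; the 17 h treatment at 37C preceded a 1 h room-temperature FRET substrate read.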

[14] = target: Peroxisome proliferator-activated receptor gamma (Homo sapiens) (UniProt P37231); assay: qHTS assay to identify small molecule antagonists of the peroxisome proliferator-activated receptor gamma (PPARg) signaling pathway (AID 743191; calls by dose curve; also: series mostly up to about 63 µM; nearly all actives have a fitted effect of over 30% in size)
Method in brief: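 Beta-lactamase reporter under UAS control in HEK293H PPARg-bla cells; compound treatment 17 h at 37C. Read-out: fluorescence intensity after 1 h room-temperature incubation with LiveBLAzer B/G FRET substrate.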

[15] = qHTS assay to identify small molecule antagonists of the peroxisome proliferator-activated receptor gamma (PPARg) signaling pathway - cell viability counter screen (AID 743194); also: nearly all actives have a fitted effect of over 55% in size
Method in brief: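 Viability was measured as CellTiter-Glo luminescence in GeneBLAzer PPARg UAS-bla HEK293H cells. These cells had been exposed 17 h at 37 C to compounds together with rosiglitazone at 50 nM final, with the beta-lactamase readout taken in the same wells.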

[16] = qHTS assay for small molecule agonists of the antioxidant response element (ARE) signaling pathway (AID 743202; active = well fitted activation curve with a large enough effect in the signal ratio in the repeat runs, not every such curve was filed as active; inconclusive = weak or mixed curves, or effect the other way; inactive = no such curve, though single readings can be large or run the other way; the % refers to the signal ratio; also: potency is read from the fitted curve at half-maximal effect)
Method in brief: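 Beta-lactamase reporter activity, read as fluorescence intensity, reflects ARE/Nrf2 pathway induction in HepG2 cells after 16 h compound exposure at 37 C; substrate loading was 2 h at room temperature.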

[17] = qHTS assay for small molecule agonists of the antioxidant response element (ARE) signaling pathway - cell viability counter screen (AID 743203; calls by dose curve; also: nearly all actives have a fitted effect of over 55% in size)
Method in brief: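 ATP content via CellTiter-Glo luminescence served as the viability measure. Cells: ARE-bla HepG2, 2,000 per well. Exposure: 16 hrs, 37C/5% CO2.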

[18] = qHTS assay for small molecule activators of the heat shock response signaling pathway - cell viability counter screen (AID 743209); also: nearly all actives have a fitted effect of over 50% in size
Method in brief: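 Compounds dissolved in DMSO were added to overnight-plated HSE-bla HeLa cells and left 5 h at 37 C. Cell viability was quantified by luminescence using CellTiter-Glo.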

[19] = qHTS assay for small molecule activators of the heat shock response signaling pathway (AID 743210; active = well fitted activation curve with a large enough effect in the signal ratio in the repeat runs, with a control signal flat, not every such curve was filed as active; inconclusive = weak or mixed curves; the % refers to the signal ratio;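 also: HeLa cells with beta-lactamase reporter driven by heat shock elements; series mostly up to about 63 µM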)
Method in brief: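 Fluorescence from a cleaved B/G FRET substrate (2.5 h, room temp) reports HSE-driven beta-lactamase in HeLa cells treated 5 h at 37 C with DMSO-dissolved compounds.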

Structure (SMILES) | Potency [1] | Potency [2] | Potency [3] | Potency [4] | Potency [5] | Potency [6] | Potency [7] | Potency [8] | Potency [9] | Potency (Aromatase (Homo sapiens)) | Potency [10] | Potency [11] | Potency [12] | outcome [13] | outcome [14] | outcome [15] | Potency [16] | outcome [17] | outcome [18] | outcome [19]
O=c1ccc2ccccc2o1 | inactive | inactive | inactive | inactive | inactive | inactive | 18.8 µM (active) and inactive | inactive | inactive | inactive | inactive | inactive | inactive | inactive | inactive | inactive | inactive | inactive | inactive | 
O=C(O)CCCCC(=O)O | inactive | inactive | inactive | inactive | inactive | inactive | inactive | inactive | inactive | inactive | inactive | inactive | inactive | inactive |  | inactive | inactive | inactive | inactive | 
NC(N)=NC(=O)c1nc(Cl)c(N)nc1N | inactive | 21.1 µM (active) and 54.8 µM (active) | inactive | inactive | inactive | inactive | inactive | inactive | inactive | inactive | inactive | inactive | inactive | inactive | inactive | inactive | inactive and 25.3 µM (active) | inactive | inactive | 
Cc1cc(=O)n(-c2ccccc2)n1C | inactive | inactive | inactive | inactive | inactive | inactive | inactive | inactive | inactive | inactive | inactive | inactive | inactive | inactive | inactive | inactive | inactive | inactive | inactive | 
NC(N)=O | inactive | inactive | inactive | inactive | inactive | inactive | inactive | inactive | inactive | inactive | inactive |  | inactive | inactive | inactive | inactive | inactive | inactive | inactive | 
O=C1CN(/N=C/c2ccc([N+](=O)[O-])o2)C(=O)N1 | 60.9 µM (active) and 68.6 µM (active) | inactive | inactive | 49 µM [inconclusive] (active) | inactive | 2.39 µM [inconclusive] (active) and inactive | 531 nM (active) and inactive | inactive | 43.1 µM (active) | 26.6 µM (active) and 43.1 µM (active) | 30.5 µM (active) | inactive | 30.5 µM (active) and 48.6 µM (active) |  |  | inactive | 17.2 µM (active) and 26.6 µM (active) |  | inactive | inactive
CCCCC1C(=O)N(c2ccccc2)N(c2ccccc2)C1=O | inactive | inactive | inactive | inactive | inactive | inactive | inactive | inactive | inactive | inactive | inactive | inactive | inactive | inactive | inactive | inactive | inactive | inactive | inactive | 
CC(O)CO (stereo unspecified) | inactive | inactive | inactive | inactive | inactive | inactive | inactive | inactive | inactive | inactive | inactive | inactive | inactive | inactive | inactive | inactive | inactive | inactive | inactive | inactive
Cc1cc(=O)[nH]c(=S)[nH]1 | inactive | inactive | inactive | inactive | inactive | inactive | inactive | inactive | inactive | inactive | inactive | inactive | inactive | inactive | inactive | inactive | inactive | inactive | inactive | inactive
COC(=O)[C@H](Cc1ccccc1)NC(=O)[C@@H](N)CC(=O)O (H-Asp-Phe-OMe) | inactive | inactive | inactive | inactive | inactive | inactive | inactive | inactive | inactive | inactive | inactive | inactive | inactive | inactive | inactive | inactive | inactive | inactive | inactive | 
Cc1noc(NS(=O)(=O)c2ccc(N)cc2)c1C | inactive | inactive | inactive | inactive | inactive | inactive | 29.8 µM (active) and inactive | inactive | inactive | inactive | inactive | inactive | inactive | inactive | inactive | inactive | inactive | inactive | inactive | 
Nc1ccn([C@H]2CC[C@@H](CO)O2)c(=O)n1 | inactive | inactive | inactive | inactive | inactive | inactive | inactive | inactive | inactive | inactive | inactive |  | inactive | inactive | inactive | inactive | inactive | inactive | inactive | inactive
O=c1cc[nH]c(=S)[nH]1 | inactive | inactive | inactive | inactive | inactive | inactive | inactive | inactive | inactive | inactive | inactive | inactive | inactive | inactive | inactive | inactive | inactive | inactive | inactive | inactive
